{"source": "PubChem BioAssay AID651650", "about": "(Sanford-Burnham Center for Chemical Genomics, 2012)", "data": [{"molecular_target": "Neuropilin-1 (Homo sapiens) (UniProt O14786)", "sequence (O14786 whole entry, looked up)": "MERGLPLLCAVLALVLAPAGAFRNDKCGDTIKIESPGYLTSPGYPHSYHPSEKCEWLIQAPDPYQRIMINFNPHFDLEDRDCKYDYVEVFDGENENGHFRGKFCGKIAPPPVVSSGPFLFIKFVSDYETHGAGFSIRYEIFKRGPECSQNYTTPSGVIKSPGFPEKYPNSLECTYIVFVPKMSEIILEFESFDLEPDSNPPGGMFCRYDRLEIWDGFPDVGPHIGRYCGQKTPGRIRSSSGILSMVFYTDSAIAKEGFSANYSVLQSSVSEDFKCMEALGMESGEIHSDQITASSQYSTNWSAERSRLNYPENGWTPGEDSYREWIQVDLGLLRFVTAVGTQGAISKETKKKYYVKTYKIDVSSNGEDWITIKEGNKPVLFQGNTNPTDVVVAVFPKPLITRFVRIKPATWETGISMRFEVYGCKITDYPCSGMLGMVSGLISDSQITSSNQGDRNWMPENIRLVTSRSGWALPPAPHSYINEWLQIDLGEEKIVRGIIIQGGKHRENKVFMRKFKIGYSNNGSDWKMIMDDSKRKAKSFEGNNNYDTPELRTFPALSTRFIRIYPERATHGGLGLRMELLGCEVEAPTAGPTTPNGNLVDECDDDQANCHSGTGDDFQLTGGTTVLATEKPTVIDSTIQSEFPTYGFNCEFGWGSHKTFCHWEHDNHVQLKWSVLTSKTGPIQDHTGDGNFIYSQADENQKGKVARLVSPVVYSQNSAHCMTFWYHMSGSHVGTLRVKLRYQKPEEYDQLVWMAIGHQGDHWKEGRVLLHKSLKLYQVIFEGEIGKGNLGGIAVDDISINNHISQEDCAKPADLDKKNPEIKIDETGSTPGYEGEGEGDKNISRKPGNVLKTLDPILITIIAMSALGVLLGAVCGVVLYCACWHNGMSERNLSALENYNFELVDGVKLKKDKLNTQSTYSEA", "test": "NRP-1 b1b2 CendR peptide binding inhibitors, dose response, biochemical, FP and AlphaScreen panel (AID 651650)", "settings": "NRP-1 b1b2 / RPARPAR peptide binding, FP or AlphaScreen; run 1, at 100 µM (top of the series)", "units": {"inhibition": "%"}, "values": [{"smiles": "CCOC(=O)C[C@H]1c2cc(C(F)(F)F)ccc2S(=O)(=O)N1Cc1ccccc1", "inhibition": 59.5}, {"smiles": "COc1cc(C(=O)OCCCOC(=O)c2cc(OC)c(OC)c(OC)c2)cc(OC)c1OC", "inhibition": 13.4}, {"smiles": "Cc1cccc(NC(=O)c2ccc(OCc3c(C)noc3C)cc2)c1", "inhibition": 93.6}, {"smiles": "CC(C)(C)n1cnc2cc(NC(=O)c3ccccc3)ccc21", "inhibition": 95.9}, {"smiles": "O=C(c1ncn(Cc2ccccc2)c1C(=O)N1CCc2ccccc2C1)N1CCc2ccccc2C1", "inhibition": 23}, {"smiles": "Cc1cc(NC(=O)COC(=O)c2ccc(C)c(C)c2)no1", "inhibition": 5.88}, {"smiles": "O=C(CSc1nc(O)c(Cc2ccccc2)c(=O)n1-c1ccccc1)N1CCOCC1", "inhibition": -18.5}, {"smiles": "Cc1cc2cc(CNC(=O)c3ccc(S(=O)(=O)N4CCOCC4)cc3)ccc2n1C", "inhibition": 18.3}, {"smiles": "Cn1c(=O)c2c(ncn2CC(COCc2ccccc2)OCc2ccccc2)n(C)c1=O", "note": "(stereo not drawn)", "inhibition": 54.8}, {"smiles": "CC1CCN(C(=O)CSc2nncn2C)CC1", "inhibition": 0.359}, {"smiles": "Cc1ccc(Cl)c(NC(=O)CSc2cccc[n+]2[O-])c1Cl", "inhibition": -8.97}, {"smiles": "Cc1ccc(NNS(=O)(=O)c2ccc(C)cc2)cc1", "inhibition": 16.2}, {"smiles": "CC1CCN(C(=O)c2[nH]cnc2C(=O)NCc2ccc(CNC(=O)OC(C)(C)C)cc2)CC1", "inhibition": 55.2}, {"smiles": "N#CC(C#N)=Cc1cc2ccccc2nc1N1CCCCC1", "inhibition": -3.26}, {"smiles": "O=C(CSc1nnc(CNC(=O)C23CC4CC(CC(C4)C2)C3)n1-c1ccccc1)Nc1ccc(F)cc1", "inhibition": 4.39}, {"smiles": "CCc1onc(C)c1C(=O)Nc1cc(C)ccc1OC", "inhibition": 95.6}, {"smiles": "O=C(Nc1ccc(F)cc1)c1cc(S(=O)(=O)Nc2ccc(F)cc2)cs1", "inhibition": 2.95}, {"smiles": "COc1ccc(C2CC(C(F)(F)F)n3nc(C(=O)O)c(Cl)c3N2)cc1OC", "note": "(stereo not drawn)", "inhibition": 46.4}, {"smiles": "COc1ccc(N=C2C(=Nc3ccc(OC)cc3)N(c3ccc(N(C)C)cc3)C(=S)N2c2ccc(OC)cc2)cc1", "inhibition": 50.6}, {"smiles": "CC(=O)N1CCSc2ccc(S(=O)(=O)Nc3ccc(C)cc3)cc21", "inhibition": 47.7}, {"smiles": "O=C(CSc1nc2ccc(Cl)cc2[nH]1)NCCc1ccccc1", "inhibition": 18.8}, {"smiles": "O=C(CCc1ccc(Oc2cc([N+](=O)[O-])cc([N+](=O)[O-])c2)cc1)N1CCCCCC1", "inhibition": 75.6}, {"smiles": "COc1ccc(CCN=C2SCC(=O)N2Cc2ccccc2)cc1OC", "inhibition": 28.8}, {"smiles": "O=C(O)CCCC(=O)N1CCc2cc(S(=O)(=O)N3CCc4ccccc43)ccc21", "inhibition": -2.42}, {"smiles": "CCCCOC(=O)c1ccc(NS(=O)(=O)c2cc(-c3nnnn3CC)ccc2OC)cc1", "inhibition": 44.5}, {"smiles": "O=C(/C=C/c1ccccc1)c1ccccn1", "inhibition": -2}, {"smiles": "CC(C)(C)N(NC(=O)Nc1ccc(Cl)cc1)C(=O)c1ccccc1", "inhibition": 48.3}, {"smiles": "CCCNC(=O)[C@H]1N2C(=O)c3c(ccc(OC)c3OC)C2SC1(C)C", "note": "(stereo partly drawn)", "inhibition": 51.5}, {"smiles": "CC#CCN(Cc1ccco1)C(=O)C1CCC(=O)N(Cc2ccccc2F)C1", "note": "(stereo not drawn)", "inhibition": 24.4}, {"smiles": "c1ccc2c(CNc3ccc(CNc4ncn[nH]4)cc3)cccc2c1", "inhibition": 25.6}, {"smiles": "Cc1ccc(C(=O)N2CCN(C34CC5CC(CC(C5)C3)C4)CC2)o1", "inhibition": 57.6}, {"smiles": "Cc1cccc(CN2CCN(C3CN(Cc4cn(Cc5cccc(Cl)c5)nn4)S(=O)(=O)C3)CC2)c1", "note": "(stereo not drawn)", "inhibition": 33.2}, {"smiles": "CCCCOc1ccc(C(=O)N/C(=C/C=C/c2ccccc2)C(=O)NCCCO)cc1", "inhibition": 10.5}, {"smiles": "COc1cc2c(cc1OC)C(Nc1ccc(S(N)(=O)=O)cc1)=NC(C)(C)C2", "inhibition": 71.9}, {"smiles": "CN(Cc1ccccc1)C(=O)c1nc[nH]c1C(=O)N1CCN(C(=O)OC(C)(C)C)CC1", "inhibition": 53.3}, {"smiles": "CCOC(=O)C1CCN(Cc2ccc3ccccc3c2)CC1", "inhibition": 52.3}, {"smiles": "CCCS(=O)(=O)N1CCC(Cc2ccc(OC)cc2)(C(=O)OCC)CC1", "inhibition": -57.8}, {"smiles": "CCCN=C1N/C(=C\\c2ccco2)C(=O)N1c1ccccc1", "inhibition": 3.93}]}]}
